A selection: hits, their analogues and other compounds. The true share with any hit is near 6.5%.
VACV mCherry inh: inhibitors of vaccinia virus infection (mCherry reporter signal) | Potency, µM (titrated, usually from 36.5 µM), inactives show at the highest dose activity change, negative = inhibition, actives largely listed as inhibitors | actives 0.63% (n = 310,000) | Vaccinia virus mCherry reporter infection, fluorescence | AID 720579; calls by dose curve; tested in A549 cells; also: potency is read from the fitted curve at half-maximal effect; nearly all actives have a fitted effect of over 35% in size
Marburg entry inh: blocks Marburg virus binding to or entry into cells | Marburg virus pseudotyped entry inhibition, cell reporter | Potency, µM (titrated, usually from 37.8 µM), for the others: at the top dose activity change, negative = inhibition, usual class: inhibitors | actives 1.8% (n = 300,000); calls by dose curve; tested in HEK293 cells; also: potency is read from the fitted curve at half-maximal effect
HCMV antiviral: blocks human cytomegalovirus replication. activity change, negative = inhibition, % at 57.5 µM. HFF cells, HCMV-luciferase reporter, 72 h; active compounds read low. actives 4.5% (n = 410,000); in the data active = activity change below about -60%; inconclusive = no clear call, values can overlap the other calls; inactive = above about -39%
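Cell-based, HFFs, 1000 cells/well, 16 h 37C; cpds in DMSO + HCMV-luc, MOI 1 PFU/cell; 72 h 37C; OneGlo luminescence after 5 min RT; norm. to buffer vs Salinomycin 10uM.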
Lassa entry inh: blocks Lassa virus binding to or entry into cells. Lassa virus pseudotype entry inhibition, cell reporter. Potency, µM (doses to about 37.9 µM), for the others: top-dose activity change, negative = inhibition, most hits filed as inhibitors. actives 1.2% (n = 300,000); calls by dose curve; tested in HEK293 cells; also: potency is read from the fitted curve at half-maximal effect; nearly all actives have a fitted effect of over 50% in size
FMDV antiviral: blocks foot and mouth disease virus; actives 1.2% (n = 410,000); Potency, µM (highest dose often 57.9 µM), without a hit: at the top dose activity change, negative = inhibition, actives largely listed as inhibitors; AID 1159524; FMDV antiviral cell-based qHTS; calls by dose curve; tested in HEK293T cells; also: read-out not given here; potency is read from the fitted curve at half-maximal effect; nearly all actives have a fitted effect of over 45% in size
Vaccinia Venus: vaccinia inhibition (Venus reporter). Vaccinia virus Venus reporter expression, fluorescence. Potency, µM (highest dose often 36.5 µM), for inactives: top-dose activity change, negative = inhibition, usual class: inhibitors. actives 0.46% (n = 330,000). AID 720580; calls by dose curve; tested in A549 cells; also: potency is read from the fitted curve at half-maximal effect; nearly all actives have a fitted effect of over 30% in size
An asterisk follows results filed as active; ! = repeats disagree; [ ] = remark or other dose. % is scaled to controls: 0 for no effect and ±100 for the full control effect.

How did COc1cc(C)c2ccccc2n1 do in these assays?
VACV mCherry inh: inactive; Vaccinia Venus: -4%

Results for Cc1cc(NC(=O)C(C)SCC(=O)N(Cc2ccccc2)c2ccccc2)no1 (stereo not given) ?
VACV mCherry inh: -17%; Marburg entry inh: 3.5µM*; HCMV antiviral: inconclusive; Lassa entry inh: inconclusive; FMDV antiviral: -13%; Vaccinia Venus: 11%

How did COC(=O)C1=C(C)N(Cc2ccc(C(F)(F)F)cc2)C(=NCc2ccccc2)NC1c1ccccc1 (stereo not given) do in these assays?
HCMV antiviral: -92*

Results for CCOc1cc(Br)cc(/C=N/NC(=O)c2cccnc2)c1O ?
VACV mCherry inh: 7.1µM*; Marburg entry inh: inconclusive; HCMV antiviral: 20; Lassa entry inh: inconclusive; FMDV antiviral: inconclusive; Vaccinia Venus: inconclusive

Results for Cc1ccc(-c2nnc(N3CCN(c4ccccn4)CC3)c3ccccc23)cc1 ?
VACV mCherry inh: 11µM*; Marburg entry inh: inconclusive; HCMV antiviral: -38; Lassa entry inh: inconclusive; FMDV antiviral: 22µM*; Vaccinia Venus: 18µM*

How did COc1ccc(Oc2ncc3nc(-c4ccccc4)c(=O)n(Cc4cccs4)c3n2)cc1 do in these assays?
FMDV antiviral: -13%

How did CCCN1C(=O)C(Cc2nc3ccccc3c(=O)n2CC)c2cc(Br)ccc21 (stereo not given) do in these assays?
VACV mCherry inh: -4%[7.34 µM]; Marburg entry inh: -25%[46.1 µM]; HCMV antiviral: -73*; Lassa entry inh: -27%[46.1 µM]; FMDV antiviral: -1%; Vaccinia Venus: -4%[7.34 µM]

Results for COc1ccc2oc(-c3ccc(C)c(NC(=O)c4ccc(N5CCOCC5)c([N+](=O)[O-])c4)c3)nc2c1 ?
Marburg entry inh: -29%; HCMV antiviral: -81*; Lassa entry inh: -5%; FMDV antiviral: 58%

Results for CCCC[C@]12Cc3cc(C#N)ccc3[C@H](O1)c1c(cc(C)n(-c3ccccc3)c1=O)O2 ?
Marburg entry inh: -14%[14.2 µM]

What do the screens show for `Cc1ccc2c(C)ccnc2c1`?
VACV mCherry inh: -18%; Vaccinia Venus: -8%

Results for Cc1nc2sc(-c3ccccc3)cc2c(=O)n1-n1cccc1 ?
Marburg entry inh: inconclusive; HCMV antiviral: 11; Lassa entry inh: inconclusive; FMDV antiviral: -16%; Vaccinia Venus: -8%

Results for COc1ccnc(N2CCN(c3cccc(C(F)(F)F)c3)CC2)c1C#N ?
VACV mCherry inh: -17%; Marburg entry inh: -10%; HCMV antiviral: 6; Lassa entry inh: inconclusive; Vaccinia Venus: -9%

How did Cc1ccc(S(=O)(=O)c2nc(-c3ccccc3F)oc2N2CC(C)OC(C)C2)cc1 (stereo not given) do in these assays?
VACV mCherry inh: -11%; Marburg entry inh: -17%; HCMV antiviral: -20; Lassa entry inh: 16µM*; FMDV antiviral: 27%; Vaccinia Venus: -6%

What do the screens show for `Cc1ccc(C)c(SCC(=O)NCC(c2ccco2)N2CCCCC2)c1` (stereo not given)?
VACV mCherry inh: inactive; Marburg entry inh: 13µM*; HCMV antiviral: inconclusive; Lassa entry inh: inconclusive; FMDV antiviral: -29%; Vaccinia Venus: -4%

Results for C/C(Cn1nnc([N+](=O)[O-])n1)=N\NC(=O)c1ccccc1 ?
VACV mCherry inh: inconclusive; Marburg entry inh: inconclusive; HCMV antiviral: -24; Lassa entry inh: -26%; Vaccinia Venus: 13µM*

Results for O=C(Nc1ccc2c(c1)CCCN2C(=O)c1cccs1)c1c(F)cccc1Cl ?
HCMV antiviral: -79*; FMDV antiviral: inconclusive

What do the screens show for `O=C(/C=C/c1cccc([N+](=O)[O-])c1)c1ccco1`?
HCMV antiviral: 1; FMDV antiviral: -25%

Results for COC(=O)C(C)Sc1ccc2nnc(-c3ccc(F)cc3)n2n1 (stereo not given) ?
Marburg entry inh: -2%; HCMV antiviral: -11; Lassa entry inh: inconclusive; FMDV antiviral: 6%

Results for COC1=CC2C(=O)C(C1=O)[C@H](c1ccccc1)[C@H]2C (stereo not given in full) ?
Marburg entry inh: -3%[14.2 µM]

Results for Cc1c(C(=O)N(C)Cc2cccc3ncccc23)cnn1-c1nccc(-c2ccccc2F)n1 ?
VACV mCherry inh: inactive; FMDV antiviral: -10%; Vaccinia Venus: -14%

How did COc1cc(/C=C(/C#N)c2ccc(F)cc2)ccc1Oc1ccc([N+](=O)[O-])cn1 do in these assays?
VACV mCherry inh: -27%; Marburg entry inh: inconclusive; HCMV antiviral: -61*; Lassa entry inh: inconclusive; FMDV antiviral: inconclusive; Vaccinia Venus: -21%

How did Cc1nn(-c2ccccc2)c2c1C(c1ccncc1)C(C#N)=C(N)O2 (stereo not given) do in these assays?
Marburg entry inh: -5%[46.1 µM]; HCMV antiviral: 68; Lassa entry inh: 0%; FMDV antiviral: -24%; Vaccinia Venus: -14%

How did O=C(NCCN1CCOCC1)c1cnn(-c2nccc(-c3ccccc3F)n2)c1C1CC1 do in these assays?
VACV mCherry inh: -1%; FMDV antiviral: 40%; Vaccinia Venus: inconclusive

How did CC(C)[C@H](NC(=O)c1ccccc1)C(=O)OCC(=O)/C=C1/N(C)c2ccccc2C1(C)C do in these assays?
Marburg entry inh: -41%; HCMV antiviral: -68*; Lassa entry inh: -21%; FMDV antiviral: inconclusive

What do the screens show for `Oc1ccccc1/C=N/NC(=S)NC1CC2C=CC1C2` (stereo not given)?
VACV mCherry inh: -25%[7.34 µM]; Marburg entry inh: inconclusive; HCMV antiviral: inconclusive; Lassa entry inh: inconclusive; FMDV antiviral: 67%; Vaccinia Venus: -13%[7.34 µM]

What do the screens show for `CCCCN(CC)CCNC(=O)C1CCCN(c2ncnc3onc(C)c23)C1` (stereo not given)?
VACV mCherry inh: -5%; HCMV antiviral: 9; Lassa entry inh: 2%[46.1 µM]; FMDV antiviral: -4%; Vaccinia Venus: -14%

Results for COc1ccc(C(=O)OCc2ccccc2F)cc1S(=O)(=O)N1CCCC1 ?
VACV mCherry inh: -7%; Marburg entry inh: inconclusive; HCMV antiviral: -97*; Lassa entry inh: -11%; FMDV antiviral: -2%; Vaccinia Venus: -17%

What do the screens show for `CCOC(=O)c1cc(C#N)c(C)nc1N(CC)CC`?
VACV mCherry inh: inactive[7.34 µM]; Marburg entry inh: -19%[46.1 µM]; HCMV antiviral: 10; Lassa entry inh: 5.6µM*; FMDV antiviral: -11%; Vaccinia Venus: -6%[7.34 µM]

How did COc1ccc(S(=O)(=O)c2c(Nc3c(C)cccc3C)sc(C(=O)c3ccc(F)cc3)c2N)cc1 do in these assays?
VACV mCherry inh: -28%; HCMV antiviral: inconclusive; Lassa entry inh: inconclusive; FMDV antiviral: 0%; Vaccinia Venus: -29%

How did CN1/C(=C\C(=O)C[n+]2ccc3ccccc3c2)C(C)(C)c2ccccc21 do in these assays?
VACV mCherry inh: -3%; Marburg entry inh: inconclusive; HCMV antiviral: -97*; Lassa entry inh: inconclusive; FMDV antiviral: inconclusive; Vaccinia Venus: -4%

What do the screens show for `COc1ccccc1/C=C/C(=O)/C=C/c1ccccc1O`?
VACV mCherry inh: inconclusive; Marburg entry inh: inconclusive; HCMV antiviral: -98*; Lassa entry inh: inconclusive; FMDV antiviral: 28%; Vaccinia Venus: -24%

Screening results deposited in PubChem BioAssay by National Center for Advancing Translational Sciences (NCATS).
